We go through five molecules from ChEMBL document CHEMBL1961873, “Compounds: GSK PKIS; Assays: Nanosyn kinase panel” (2012).

Assay [1] addresses Mitogen-activated protein kinase 3 (Homo sapiens) (UniProt P27361). The note with it: at 1 µM.
Assay [2] has as its target SRSF protein kinase 3 (Homo sapiens) (UniProt Q9UPE1). As to conditions: at 0.1 µM.
For assay [3] the target is unchanged. As to conditions: at 1 µM.
For assay [4], the target named is Mitogen-activated protein kinase 14 (Homo sapiens) (UniProt Q16539). The note with it: at 0.1 µM.
Sequence of Mitogen-activated protein kinase 14 (Homo sapiens) (Q16539 whole entry): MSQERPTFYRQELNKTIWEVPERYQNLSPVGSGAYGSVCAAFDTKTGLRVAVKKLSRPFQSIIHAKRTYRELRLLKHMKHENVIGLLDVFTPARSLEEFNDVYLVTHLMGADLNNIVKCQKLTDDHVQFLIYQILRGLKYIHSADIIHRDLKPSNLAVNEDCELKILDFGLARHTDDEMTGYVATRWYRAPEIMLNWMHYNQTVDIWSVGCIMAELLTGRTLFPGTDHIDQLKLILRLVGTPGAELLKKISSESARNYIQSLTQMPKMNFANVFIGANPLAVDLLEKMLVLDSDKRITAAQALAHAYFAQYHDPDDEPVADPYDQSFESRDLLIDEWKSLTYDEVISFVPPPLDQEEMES
The target is the same in assay [5]. As to conditions: at 1 µM.
In assay [6] the target is Mitogen-activated protein kinase 11 (Homo sapiens) (UniProt Q15759). As to conditions: at 0.1 µM.
Sequence of Mitogen-activated protein kinase 11 (Homo sapiens) (Q15759 whole entry): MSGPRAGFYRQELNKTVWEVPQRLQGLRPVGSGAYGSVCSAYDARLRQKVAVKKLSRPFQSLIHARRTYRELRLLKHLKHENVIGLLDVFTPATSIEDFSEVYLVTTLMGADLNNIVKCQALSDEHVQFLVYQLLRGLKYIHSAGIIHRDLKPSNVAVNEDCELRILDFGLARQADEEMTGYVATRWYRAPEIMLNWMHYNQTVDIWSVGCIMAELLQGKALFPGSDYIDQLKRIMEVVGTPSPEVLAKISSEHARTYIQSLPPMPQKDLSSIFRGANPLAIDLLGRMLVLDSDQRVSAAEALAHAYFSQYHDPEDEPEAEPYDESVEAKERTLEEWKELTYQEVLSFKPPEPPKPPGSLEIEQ
The target is the same in assay [7]. The note with it: at 1 µM.
In assay [8] the target is T1, Mitogen-activated protein kinase 13 (Homo sapiens) (UniProt O15264).
T1 sequence (whole entry): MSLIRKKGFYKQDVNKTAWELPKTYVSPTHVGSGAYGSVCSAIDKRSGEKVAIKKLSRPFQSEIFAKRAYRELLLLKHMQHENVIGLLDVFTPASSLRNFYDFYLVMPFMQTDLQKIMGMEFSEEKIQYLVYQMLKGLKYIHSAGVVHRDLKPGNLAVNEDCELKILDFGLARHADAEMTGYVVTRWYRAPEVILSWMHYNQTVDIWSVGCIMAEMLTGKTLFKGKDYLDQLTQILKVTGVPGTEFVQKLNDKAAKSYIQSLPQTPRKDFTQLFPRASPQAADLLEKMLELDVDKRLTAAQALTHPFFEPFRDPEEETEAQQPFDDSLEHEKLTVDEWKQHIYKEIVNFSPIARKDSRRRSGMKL
As to conditions: at 0.1 µM.

Assay [9] concerns the target T1, Mitogen-activated protein kinase 13 (Homo sapiens). The note with it: at 1 µM.
For assay [10], the target named is T2, Mitogen-activated protein kinase 12 (Homo sapiens) (UniProt P53778).
T2 sequence (whole entry): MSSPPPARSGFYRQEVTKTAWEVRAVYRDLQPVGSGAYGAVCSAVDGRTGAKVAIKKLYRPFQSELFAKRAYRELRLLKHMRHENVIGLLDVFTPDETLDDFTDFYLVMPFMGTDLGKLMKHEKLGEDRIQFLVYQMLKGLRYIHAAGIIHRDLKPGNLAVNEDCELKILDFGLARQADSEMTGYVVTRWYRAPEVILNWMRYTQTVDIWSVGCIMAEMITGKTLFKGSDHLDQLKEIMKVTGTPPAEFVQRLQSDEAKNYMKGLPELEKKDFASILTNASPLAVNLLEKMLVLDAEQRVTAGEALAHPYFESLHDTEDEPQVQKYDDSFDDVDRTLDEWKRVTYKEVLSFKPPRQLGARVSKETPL
As to conditions: at 0.1 µM.

The target of assay [11] is T2, Mitogen-activated protein kinase 12 (Homo sapiens). As to conditions: at 1 µM.
Assay [12] deals with SRSF protein kinase 1 (Homo sapiens) (UniProt Q96SB4). As to conditions: at 0.1 µM.
Sequence of SRSF protein kinase 1 (Homo sapiens) (Q96SB4 whole entry): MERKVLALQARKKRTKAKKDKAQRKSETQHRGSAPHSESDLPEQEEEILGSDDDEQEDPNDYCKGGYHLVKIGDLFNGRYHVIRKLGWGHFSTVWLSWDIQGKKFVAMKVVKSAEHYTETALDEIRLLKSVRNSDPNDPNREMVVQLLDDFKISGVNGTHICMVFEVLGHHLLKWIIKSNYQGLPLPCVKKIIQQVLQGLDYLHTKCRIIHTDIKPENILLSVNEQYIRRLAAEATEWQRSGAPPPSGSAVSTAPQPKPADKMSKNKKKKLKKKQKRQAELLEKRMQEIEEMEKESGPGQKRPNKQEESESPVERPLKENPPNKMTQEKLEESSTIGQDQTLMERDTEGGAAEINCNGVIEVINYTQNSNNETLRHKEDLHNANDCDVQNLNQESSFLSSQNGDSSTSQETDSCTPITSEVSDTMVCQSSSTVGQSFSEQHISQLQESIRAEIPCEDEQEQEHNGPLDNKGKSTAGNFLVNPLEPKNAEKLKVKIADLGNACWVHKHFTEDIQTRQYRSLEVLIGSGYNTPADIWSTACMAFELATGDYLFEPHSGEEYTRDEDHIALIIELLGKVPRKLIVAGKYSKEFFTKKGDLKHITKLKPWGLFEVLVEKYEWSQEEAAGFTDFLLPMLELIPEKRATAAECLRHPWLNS
Assay [13] has the same target. The note with it: at 1 µM.
The target of assay [14] is Phosphatidylinositol 4,5-bisphosphate 3-kinase catalytic subunit alpha isoform (Homo sapiens) (UniProt P42336). The note with it: at 0.1 µM.
Sequence of Phosphatidylinositol 4,5-bisphosphate 3-kinase catalytic subunit alpha isoform (Homo sapiens) (P42336 whole entry, canonical isoform): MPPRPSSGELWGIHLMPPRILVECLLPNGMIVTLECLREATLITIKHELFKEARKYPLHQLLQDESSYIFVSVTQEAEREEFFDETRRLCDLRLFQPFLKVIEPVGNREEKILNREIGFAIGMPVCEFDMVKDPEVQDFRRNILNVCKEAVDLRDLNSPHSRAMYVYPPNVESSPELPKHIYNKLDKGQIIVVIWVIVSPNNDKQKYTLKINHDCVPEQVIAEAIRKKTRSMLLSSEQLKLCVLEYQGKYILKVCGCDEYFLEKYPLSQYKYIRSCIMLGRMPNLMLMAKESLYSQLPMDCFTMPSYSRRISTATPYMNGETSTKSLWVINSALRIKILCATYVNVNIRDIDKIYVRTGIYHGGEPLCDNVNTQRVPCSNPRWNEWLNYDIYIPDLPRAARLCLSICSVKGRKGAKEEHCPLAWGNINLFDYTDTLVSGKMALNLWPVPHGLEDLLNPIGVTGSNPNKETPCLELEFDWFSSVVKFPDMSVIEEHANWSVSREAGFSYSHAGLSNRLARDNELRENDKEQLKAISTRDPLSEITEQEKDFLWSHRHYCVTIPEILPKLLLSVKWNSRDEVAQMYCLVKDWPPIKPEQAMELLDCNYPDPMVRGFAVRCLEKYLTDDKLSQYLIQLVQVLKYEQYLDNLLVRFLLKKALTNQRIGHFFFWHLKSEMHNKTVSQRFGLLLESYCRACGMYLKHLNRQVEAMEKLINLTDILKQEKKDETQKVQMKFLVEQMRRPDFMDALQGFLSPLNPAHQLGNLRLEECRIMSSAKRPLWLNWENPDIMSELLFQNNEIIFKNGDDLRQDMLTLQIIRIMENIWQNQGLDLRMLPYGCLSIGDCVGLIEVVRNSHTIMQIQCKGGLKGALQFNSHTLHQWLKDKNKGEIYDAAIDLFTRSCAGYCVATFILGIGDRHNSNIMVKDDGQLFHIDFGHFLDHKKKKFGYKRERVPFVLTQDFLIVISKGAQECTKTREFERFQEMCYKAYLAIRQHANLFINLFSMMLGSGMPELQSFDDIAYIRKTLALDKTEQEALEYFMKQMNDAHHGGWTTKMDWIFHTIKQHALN
Assay [15] shares this target. The note with it: at 1 µM.
Assay [16] addresses T3, Phosphatidylinositol 4,5-bisphosphate 3-kinase catalytic subunit delta isoform (Homo sapiens) (UniProt O00329).
T3 sequence (whole entry): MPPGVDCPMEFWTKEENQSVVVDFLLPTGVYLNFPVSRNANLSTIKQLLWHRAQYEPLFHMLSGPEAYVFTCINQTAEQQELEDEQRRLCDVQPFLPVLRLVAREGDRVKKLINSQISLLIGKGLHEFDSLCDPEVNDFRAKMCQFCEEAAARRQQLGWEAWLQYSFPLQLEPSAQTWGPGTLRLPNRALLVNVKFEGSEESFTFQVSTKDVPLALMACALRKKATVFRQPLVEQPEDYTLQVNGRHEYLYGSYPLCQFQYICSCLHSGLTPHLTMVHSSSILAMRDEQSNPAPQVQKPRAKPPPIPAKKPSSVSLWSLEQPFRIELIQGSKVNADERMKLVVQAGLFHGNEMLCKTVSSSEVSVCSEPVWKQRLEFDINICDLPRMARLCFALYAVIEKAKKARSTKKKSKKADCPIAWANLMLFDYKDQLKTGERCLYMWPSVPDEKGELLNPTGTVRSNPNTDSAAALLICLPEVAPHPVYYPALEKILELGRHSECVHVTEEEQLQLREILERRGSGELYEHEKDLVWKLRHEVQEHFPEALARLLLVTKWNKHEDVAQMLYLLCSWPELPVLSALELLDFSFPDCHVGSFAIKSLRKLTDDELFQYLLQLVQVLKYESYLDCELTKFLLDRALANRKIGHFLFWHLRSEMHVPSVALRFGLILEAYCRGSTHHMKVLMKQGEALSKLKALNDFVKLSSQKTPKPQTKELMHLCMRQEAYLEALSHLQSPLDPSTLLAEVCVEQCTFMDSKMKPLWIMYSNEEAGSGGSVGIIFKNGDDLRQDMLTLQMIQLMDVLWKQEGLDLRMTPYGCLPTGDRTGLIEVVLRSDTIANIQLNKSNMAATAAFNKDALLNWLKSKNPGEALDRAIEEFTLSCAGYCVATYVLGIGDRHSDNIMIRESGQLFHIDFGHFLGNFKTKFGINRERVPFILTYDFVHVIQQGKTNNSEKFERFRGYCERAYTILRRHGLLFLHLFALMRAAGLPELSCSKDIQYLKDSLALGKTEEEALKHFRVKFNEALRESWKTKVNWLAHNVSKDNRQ
As to conditions: at 0.1 µM.

Assay [17] deals with T3, Phosphatidylinositol 4,5-bisphosphate 3-kinase catalytic subunit delta isoform (Homo sapiens). The note with it: at 1 µM.
Assay [18] has as its target Phosphatidylinositol 4-kinase beta (Homo sapiens) (UniProt Q9UBF8). The note with it: at 0.1 µM.
Assay [19] has the same target. The note with it: at 1 µM.
Assay [20] concerns the target Sphingosine kinase 1 (Homo sapiens) (UniProt Q9NYA1). As to conditions: at 0.1 µM.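 Further: mean percent inhibition of SPHK1 activity, measured within the GSK PKIS screening panel.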

Sequence of Mitogen-activated protein kinase 3 (Homo sapiens) (P27361 whole entry): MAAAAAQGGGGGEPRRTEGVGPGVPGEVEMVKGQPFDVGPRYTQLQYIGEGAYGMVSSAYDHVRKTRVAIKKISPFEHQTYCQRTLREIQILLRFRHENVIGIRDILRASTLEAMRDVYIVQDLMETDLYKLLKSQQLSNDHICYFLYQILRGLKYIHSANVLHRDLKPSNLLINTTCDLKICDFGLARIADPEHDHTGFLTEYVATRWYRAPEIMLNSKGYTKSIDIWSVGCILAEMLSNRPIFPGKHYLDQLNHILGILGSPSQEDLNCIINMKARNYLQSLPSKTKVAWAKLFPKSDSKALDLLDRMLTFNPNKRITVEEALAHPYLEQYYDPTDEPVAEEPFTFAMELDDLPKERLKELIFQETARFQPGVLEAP
Sequence of SRSF protein kinase 3 (Homo sapiens) (Q9UPE1 whole entry): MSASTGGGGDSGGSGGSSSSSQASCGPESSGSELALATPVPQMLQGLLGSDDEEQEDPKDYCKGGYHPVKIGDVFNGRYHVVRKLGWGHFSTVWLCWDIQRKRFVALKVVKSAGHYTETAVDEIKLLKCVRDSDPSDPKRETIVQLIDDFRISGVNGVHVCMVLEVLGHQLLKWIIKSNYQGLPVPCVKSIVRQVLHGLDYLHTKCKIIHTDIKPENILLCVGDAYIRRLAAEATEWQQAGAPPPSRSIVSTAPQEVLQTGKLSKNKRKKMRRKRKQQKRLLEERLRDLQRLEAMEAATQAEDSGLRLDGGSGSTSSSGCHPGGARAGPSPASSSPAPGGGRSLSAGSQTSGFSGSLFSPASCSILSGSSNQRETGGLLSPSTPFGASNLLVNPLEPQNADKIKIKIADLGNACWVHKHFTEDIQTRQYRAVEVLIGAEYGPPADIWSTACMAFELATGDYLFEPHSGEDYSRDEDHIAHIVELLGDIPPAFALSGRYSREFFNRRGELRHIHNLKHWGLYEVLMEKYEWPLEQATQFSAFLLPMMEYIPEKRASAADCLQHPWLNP
Sequence of Phosphatidylinositol 4-kinase beta (Homo sapiens) (Q9UBF8 2-816 limits assumed): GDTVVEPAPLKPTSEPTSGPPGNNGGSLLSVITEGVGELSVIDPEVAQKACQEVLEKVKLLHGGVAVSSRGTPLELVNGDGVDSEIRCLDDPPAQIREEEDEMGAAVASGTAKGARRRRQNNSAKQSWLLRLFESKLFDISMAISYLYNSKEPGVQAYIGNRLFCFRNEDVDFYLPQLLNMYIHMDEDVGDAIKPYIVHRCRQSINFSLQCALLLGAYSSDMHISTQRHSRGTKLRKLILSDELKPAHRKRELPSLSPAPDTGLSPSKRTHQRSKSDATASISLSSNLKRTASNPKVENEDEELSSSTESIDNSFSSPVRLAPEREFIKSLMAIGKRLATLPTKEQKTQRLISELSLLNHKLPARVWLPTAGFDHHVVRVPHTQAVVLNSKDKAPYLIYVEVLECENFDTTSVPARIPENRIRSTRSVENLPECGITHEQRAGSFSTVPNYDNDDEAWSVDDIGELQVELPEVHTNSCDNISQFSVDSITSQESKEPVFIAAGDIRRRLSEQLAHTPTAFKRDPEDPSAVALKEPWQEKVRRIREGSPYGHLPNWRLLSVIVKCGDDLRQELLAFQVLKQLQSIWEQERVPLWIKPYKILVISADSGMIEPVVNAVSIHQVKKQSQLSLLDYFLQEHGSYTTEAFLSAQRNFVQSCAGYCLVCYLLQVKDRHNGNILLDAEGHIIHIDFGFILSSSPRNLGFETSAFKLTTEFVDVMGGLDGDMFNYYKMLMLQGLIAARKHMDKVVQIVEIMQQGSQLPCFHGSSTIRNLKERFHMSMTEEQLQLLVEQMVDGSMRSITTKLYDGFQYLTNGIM
Sequence of Sphingosine kinase 1 (Homo sapiens) (Q9NYA1 whole entry): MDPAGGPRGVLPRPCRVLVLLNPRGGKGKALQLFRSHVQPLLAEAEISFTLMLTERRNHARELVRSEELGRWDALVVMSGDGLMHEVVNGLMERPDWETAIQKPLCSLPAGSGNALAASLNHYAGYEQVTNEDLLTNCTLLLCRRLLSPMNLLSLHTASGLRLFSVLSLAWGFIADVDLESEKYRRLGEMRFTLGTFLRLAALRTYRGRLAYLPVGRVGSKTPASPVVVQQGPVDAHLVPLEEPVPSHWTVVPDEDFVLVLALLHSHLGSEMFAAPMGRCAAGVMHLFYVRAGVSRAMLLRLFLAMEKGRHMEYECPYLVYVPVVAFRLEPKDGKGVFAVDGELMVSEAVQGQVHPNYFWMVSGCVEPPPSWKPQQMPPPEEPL

The term inhibition denotes the drop in the measured response relative to a control, in per cent. Turning to `CCn1c(-c2nonc2N)nc2cnc(Oc3cccc(NC(=O)c4ccc(OCCN5CCOCC5)cc4)c3)cc21`, the inhibition is -0.18% in [1]; -2.67% in assay [2]; -1.29% in assay [3]; 2.01% in [4]; 5.87% in assay [5]; 0.84% in assay [6]. Moreover, the inhibition is 1.06% in assay [7]; -1.34% in assay [8]; 4.61% in assay [9]; 8.56% in assay [10]; 3.67% in assay [11]; -1.96% in assay [12]. Besides, the inhibition in assay [13] was -3.13%; in assay [14], 2.83%; in [15], 3.79%; in assay [16], 1.26%; in [17], 3.06%; in assay [18] it was -7.57%. The values for the inhibition in assay [19] and in assay [20] were -2.56% and 3.68%, respectively.

For the molecule `CCn1c(-c2nonc2N)nc2c(C#CC(C)(C)O)nc(OC[C@@H](N)c3ccccc3)cc21`, the inhibition was 1.84% in assay [1]; 0.05% in assay [2]; 3.01% in assay [3]; 1.93% in [4]; 1.14% in assay [5]; -1.91% in [6]. Further, the inhibition in [7] was 1.34%; in assay [8] it was -0.23%; in assay [9], -0.87%; in [10], -1.46%; in assay [11], -0.24%; in [12], 0.57%. In addition, the inhibition was -0.56% in [13]; -3.76% in [14]; -3.41% in assay [15]; -2.59% in assay [16]; -3.08% in assay [17]; 0.16% in assay [18]. Besides, the inhibition is 2.95% in assay [19] and 0.21% in assay [20].

With `COc1ccc2cc(-c3c(-c4ccncc4)nc(-c4ccc([S+](C)[O-])cc4)n3C)ccc2c1` (centres undefined), the inhibition in assay [1] is 0.18%; in assay [2], -1.39%; in assay [3], -1.03%; in assay [4] it was 1.72%; in assay [5] it was 8.34%; in assay [6], 3.87%. In addition, the inhibition in [7] was 7.24%; in assay [8] it was -1.65%; in assay [9], 3.19%; in assay [10], 2.2%; in assay [11], 2.03%; in assay [12] it was -3.09%. Besides, the inhibition in assay [13] was -4.71%; in [14] it was 2.81%; in [15], 3.47%; in assay [16] it was 6.86%; in assay [17], 3.16%; in assay [18] it was -2.02%. In addition, the inhibition in assay [19] was -2.26%; in assay [20] it was 0.08%.

In the case of `CCn1c(-c2nonc2N)nc2c(C#CC(C)(C)O)nc(CN3CCCC3)cc21`, the inhibition in [1] is 0.84%; in [2] it was -1.03%; in assay [3] it was -0.96%; in assay [4], 0.68%; in assay [5] it was -0.47%; in assay [6] it was -2.47%. The inhibition in assay [7] was 0.28%; in assay [8] it was 0.31%; in [9], -1.59%; in assay [10], 1.31%; in [11], 0.15%; in [12] it was -2.3%. Also, the inhibition in [13] is -2.96%; in assay [14] it was -2.21%; in assay [15], -0.12%; in assay [16] it was 0.87%; in assay [17], 3.83%; in assay [18], -0.02%. The inhibition was -2.03% in assay [19] and 0.49% in assay [20].

Consider `Cc1nn(C)c2cc(N(C)c3ccnc(Nc4cccc(S(N)(=O)=O)c4)n3)ccc12`, for which the inhibition in assay [1] was 0.11%; in assay [2] it was -3.4%; in [3], -1.66%; in [4], 4.32%; in assay [5], 19.7%; in assay [6] it was 3.77%. The inhibition was 25.1% in assay [7]; 1.54% in assay [8]; 4.16% in [9]; -0.41% in [10]; 2.2% in assay [11]; -1.51% in [12]. Also, the inhibition is -1.14% in [13]; 6.6% in assay [14]; 30.8% in [15]; 10.5% in assay [16]; 53.8% in [17]; -0.74% in assay [19]. Also, in assay [20], the inhibition was -0.2%.
